# In PubChem BioAssay:
# Records with an inconclusive call do not appear. Active and inactive are the calls of the source. Unless noted, no cut-off is given here; in the data, nearly all actives have IC50 up to about 30 µM.
# Test: SU-DIPG-XXV glioma cell viability, MIPE5.0 library, qHTS (AID 1347068);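 for IC50: cells exposed to compound for 48 hours before viability readout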
# Details: not given
Compound,outcome,IC50
COc1ccc2c(c1)C(c1ccc(F)cc1)=C(CN1CCCC1)CO2,inactive,
C[C@H]1CC2[C@@H]3CCC4=CC(=O)C=C[C@]4(C)[C@@]3(F)[C@@H](O)C[C@]2(C)[C@@]1(O)C(=O)CO (stereo partly drawn),inactive,
CCN1/C(=C/C(C)=O)Sc2ccc(OC)cc21,inactive,
Nc1nc(F)nc2c1ncn2C1OC(COP(=O)(O)O)C(O)C1O (stereo not drawn),inactive,
C=CC(=O)N1CCC(C2CCNc3c(C(N)=O)c(-c4ccc(Oc5ccccc5)cc4)nn32)CC1 (stereo not drawn),inactive,
COCCOc1ccc(N2CCN(CCn3ncc4c3nc(N)n3nc(-c5ccco5)nc43)CC2)cc1,inactive,
Cc1ccc2cc(-c3c(C)ccc(C(=O)c4c(-c5ccccc5)n(C)n(-c5ccccc5)c4=O)c3N)ccc2n1,inactive,
C[C@H](NC(=O)[C@H]1NCC[C@@H]1O)c1ccc(-c2noc(CCC3CCCC3)n2)cc1,inactive,
OCCC#Cc1nc(-c2ccc(F)cc2)c(-c2ccncc2)n1CCCc1ccccc1,inactive,
COC1CC(C(=O)c2ccc3c(N)ncc(-c4ccc(-c5cnn(C)c5)cc4)c3n2)C1 (stereo not drawn),inactive,
CC(=O)O/N=C1\C(=O)N(Cc2cc(Cl)ccc2Cl)c2ccc(Cl)cc21,,8.33 µM (active)
NC(=O)c1ccc2nc(-c3ccc(Oc4ccc(Cl)cc4)cc3)[nH]c2c1,inactive,
N#CN1CCC[C@@H](n2nc(-c3ccc(Oc4ccc(F)cc4F)cc3)c(C(N)=O)c2N)C1,inactive,
CCNC(=O)Nc1ncc(-c2cc(-c3c(C)cc(OC)cc3C)nc(-c3cnccn3)n2)s1,inactive,
O=c1[nH]nc2c3c(cccc13)NC(CN1Cc3ccccc3C1)=N2,inactive,
CC1=NN(c2ccc(C(=O)O)cc2)C(=O)/C1=C/c1ccc(-c2cc(C)c(C)cc2[N+](=O)[O-])o1,inactive,
COc1cc2nccc(Oc3ccc(NC(=O)c4cn(C(C)C)c(=O)n(-c5ccc(F)cc5)c4=O)cc3F)c2cc1OC,inactive,
CC1CCN(c2cc(N3CCN(C)CC3)ccc2NC(=O)c2cc(C#N)c[nH]2)CC1,inactive,
Cc1ccc(Nc2cc(N[C@@H]3CCCC[C@@H]3N)nnc2C(N)=O)nc1C,inactive,
Cn1cc(-c2ccc(-c3cncc(Cl)c3N3CCC4(CCNC4=O)CC3)cc2)cn1,inactive,

# Test: sensitizers of A549 cells to miR-34 induction, primary screen, imaging, A549 dox-inducible miR-34, nuclei and caspase counts (AID 1347080;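 active = compounds whose cell count with miR-34 switched on is under 0.7 times the count with it off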)
# Details: A549 miR-34 inducible, Hoechst nuclei count, 48 h; stronger effect = lower value; cell number ratio, induced over uninduced
row,Compound,fold change
1,Cn1cc(-c2cnn3c(N)c(Br)c(C4CCCNC4)nc23)cn1 (stereo not drawn),0.949 (inactive)
2,CCN1/C(=C/C(C)=O)Sc2ccc(OC)cc21,1.04 (inactive)
3,CNCc1ccc(-c2cc(-c3nc(-c4ccc(S(=O)(=O)C(C)C)cc4)cnc3N)on2)cc1,1.09 (inactive)
4,Nc1nc(F)nc2c1ncn2C1OC(COP(=O)(O)O)C(O)C1O (stereo not drawn),0.831 (inactive)
5,S=C(NCc1ccc2c(c1)OCO2)N1CCN(c2ncnc3c2oc2ccccc23)CC1,0.868 (inactive)
6,Cc1cccc(CC(=O)N2CCc3c2ccc(-c2cn(C)c4ncnc(N)c24)c3F)n1,1.38 (inactive)
7,CN1CCN(c2ccc(OC(F)(F)F)c(Nc3ncc4c(n3)-c3c(c(C(N)=O)nn3CCO)CC4)c2)CC1,0.983 (inactive)

# Same assay, conditions: A549 miR-34 inducible, Hoechst nuclei count, 48 h; measured here: relative caspase fold change +Dox/-Dox
row,Compound,fold change
1,Cn1cc(-c2cnn3c(N)c(Br)c(C4CCCNC4)nc23)cn1 (stereo not drawn),0.873
2,CCN1/C(=C/C(C)=O)Sc2ccc(OC)cc21,1.19
3,CNCc1ccc(-c2cc(-c3nc(-c4ccc(S(=O)(=O)C(C)C)cc4)cnc3N)on2)cc1,0.389
4,Nc1nc(F)nc2c1ncn2C1OC(COP(=O)(O)O)C(O)C1O (stereo not drawn),1.44
5,S=C(NCc1ccc2c(c1)OCO2)N1CCN(c2ncnc3c2oc2ccccc23)CC1,1.07
6,Cc1cccc(CC(=O)N2CCc3c2ccc(-c2cn(C)c4ncnc(N)c24)c3F)n1,0.997
7,CN1CCN(c2ccc(OC(F)(F)F)c(Nc3ncc4c(n3)-c3c(c(C(N)=O)nn3CCO)CC4)c2)CC1,0.326

# Same assay, conditions: A549 miR-34 inducible, Hoechst nuclei count, 48 h; measured here: total cells with miR-34 induction; stronger effect = lower value
row,Compound,cell count
1,Cn1cc(-c2cnn3c(N)c(Br)c(C4CCCNC4)nc23)cn1 (stereo not drawn),6160
2,CCN1/C(=C/C(C)=O)Sc2ccc(OC)cc21,7360
3,CNCc1ccc(-c2cc(-c3nc(-c4ccc(S(=O)(=O)C(C)C)cc4)cnc3N)on2)cc1,2400
4,Nc1nc(F)nc2c1ncn2C1OC(COP(=O)(O)O)C(O)C1O (stereo not drawn),1120
5,S=C(NCc1ccc2c(c1)OCO2)N1CCN(c2ncnc3c2oc2ccccc23)CC1,3980
6,Cc1cccc(CC(=O)N2CCc3c2ccc(-c2cn(C)c4ncnc(N)c24)c3F)n1,7830
7,CN1CCN(c2ccc(OC(F)(F)F)c(Nc3ncc4c(n3)-c3c(c(C(N)=O)nn3CCO)CC4)c2)CC1,1120

# Same assay, conditions: A549 miR-34 inducible, Hoechst nuclei count, 48 h; measured here: total cells without miR-34 induction
row,Compound,cell count
1,Cn1cc(-c2cnn3c(N)c(Br)c(C4CCCNC4)nc23)cn1 (stereo not drawn),6490
2,CCN1/C(=C/C(C)=O)Sc2ccc(OC)cc21,7040
3,CNCc1ccc(-c2cc(-c3nc(-c4ccc(S(=O)(=O)C(C)C)cc4)cnc3N)on2)cc1,2210
4,Nc1nc(F)nc2c1ncn2C1OC(COP(=O)(O)O)C(O)C1O (stereo not drawn),1350
5,S=C(NCc1ccc2c(c1)OCO2)N1CCN(c2ncnc3c2oc2ccccc23)CC1,4580
6,Cc1cccc(CC(=O)N2CCc3c2ccc(-c2cn(C)c4ncnc(N)c24)c3F)n1,5660
7,CN1CCN(c2ccc(OC(F)(F)F)c(Nc3ncc4c(n3)-c3c(c(C(N)=O)nn3CCO)CC4)c2)CC1,1140
